Data as given in PubChem BioAssay AID651965 (National Center for Advancing Translational Sciences (NCATS), 2013).
About 6,400 (1.9%) of roughly 340,000 compounds were called active. Entries that show only a call come without a potency. About 4% were inconclusive and are not listed. Calls follow the shape of the dose curve; as a rule, active = well fitted falling curve with a large enough effect; inconclusive = small, poorly fitted or top-dose-only effect; inactive = no such curve, though single readings can be large or run the other way. This excerpt belongs to a sample that is enriched for actives.

Molecular target: ATP-dependent Clp protease proteolytic subunit (Bacillus subtilis (strain 168)) (UniProt P80244)
Sequence (P80244 whole entry, looked up): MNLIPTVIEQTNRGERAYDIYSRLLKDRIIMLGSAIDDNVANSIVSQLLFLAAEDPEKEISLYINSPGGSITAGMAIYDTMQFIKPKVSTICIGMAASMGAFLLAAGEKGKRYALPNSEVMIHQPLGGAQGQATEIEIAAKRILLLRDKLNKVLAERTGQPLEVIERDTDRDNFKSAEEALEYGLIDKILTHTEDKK
Assay: qHTS Assay for Activators of ClpP; also: the source files actives as falling curves though it sought activators and does not explain the sign; nearly all actives have a fitted effect of over 65% in size
Details: purified B. subtilis ClpP, FRET peptide cleavage, 20 min; series mostly up to 57.5 µM
Excerpt: The Clp protease proteolytic subunit (ClpP) is the core unit of the Clp complex belonging to the peptidase family S14 that hydrolyzes protein into small peptides in the presence of ATP and magnesium. It is ubiquitously expressed and is the major protease in bacteria. […] Unlike common antibiotics that simply interfere with the essential enzyme activity, ADEP binding activates the ClpP core in the absence of the regulatory Clp-ATPases leading to uncontrolled proteolysis and eventually cell death. Activators binding to the docking site on ClpP can also block formation of the ClpXP and ClpA/C-P holoenzyme complexes interfering with the normal biological functions of ClpP and thus have the potential to become new anti-microbials.
To identify activators of ClpP, a FRET based quenching reversal assay was developed using a purified B. subtilis ClpP and a decapeptide substrate (FRET-FV). The FRET-FV is tagged with a fluorescent molecule amino benzoic acid (donor) at the N-terminus and a nitrotyrosine quencher (acceptor) at the C-terminus. FRET-FV cleaves upon activation of ClpP with ADEP treatement and reverses the quenching effect of the nitrotyrosine causing an increase in fluorescence emission signal at 430nm. This assay was used to screen the Molecular Libraries Small Molecule Repository (MLSMR).
NIH Molecular Libraries Probe Production Centers Network [MLPCN]
NIH Chemical Genomics Center [NCGC]
Assay Submitter (PI): Michael Maurizi, National Cancer Institute
Two and a half microL/well of purified enzyme solution (final concentrations 10 microg/mL B. subtilis ClpP in 100 mM Tris/HCl pH8, 100 mM KCl, 0.05% low protease BSA, 2.5% glycerol, 0.01% Tween-20 buffer) was dispensed into 1536-well assay plates (Greiner, black solid, medium-binding plates) with Aurora Discovery BioRAPTR Flying Reagent Dispenser (FRD, Beckton-Dickenson). Compound solution (23 nL) was transferred to the assay plate using Kalypsys pin tool equipped with a 1536-pin tool. […] FRET signals at time 0 and after 20 min room temperature incubation were obtained using the PerkinElmer Envision plate reader with 320nm excitation and 430nm emission filters. Delta FRET value (Time 20 - Time 0) was calculated and normalized to the delta FRET value of positive control ADEP (5.8 microM final concentration) and negative control DMSO and no enzyme wells.
Potency is read from the fitted curve at half-maximal effect.

Compound	Potency
COc1cc2[nH]c(=O)n(Cc3ccc(C(=O)NC4CCN(Cc5ccccc5)CC4)cc3)c(=O)c2cc1OC	inactive
ClC/C=C/C[n+]1ccccc1Cl	inactive
COc1cccc(NC(=O)CN(C)C(=O)c2cc(Cl)nc3ccccc23)c1	inactive
CCCCc1c(-c2ccc(Br)cc2)ncn1CCc1ccccc1OC	inactive
O=C(NCCc1ccccc1)c1cnc2sc(N3CCCC3)nn2c1=O	inactive
CC1CN(C(=O)c2cccc(NS(=O)(=O)c3ccc(Br)cc3)c2)CC(C)O1 (stereo not drawn)	inactive
CC(C)(C)c1ccc(C(=O)C[N+]2(C)CCCc3ccccc32)cc1 (stereo not drawn)	inactive
CN(C)c1ccc(/C=N\Nc2ccc([N+](=O)[O-])cc2[N+](=O)[O-])cc1Cl	inactive
CCn1c2ccccc2c2cc(NC(=O)COC(=O)c3cc(S(=O)(=O)N4CCCCC4)ccc3Cl)ccc21	10 µM (active)
Cc1cc(C(F)(F)F)nn1-c1nc(-c2ccco2)cc(C(F)(F)F)n1	35.5 µM (active)
CCc1ccc(-c2cc(C(=O)NN3CCN(C)CC3)c3ccccc3n2)cc1	31.6 µM (active)
CCCc1nc2c3ccccc3ccn2c1Cc1ccccc1C(F)(F)F	inactive
COc1ccccc1CC(=O)Nc1ccc(F)cc1F	inactive
CN(CCC#N)c1ccc(C=O)cc1	inactive
CN1OC[C@@H]2CN(C(=O)c3ccc(-c4ccccc4)cc3)[C@H](c3ccc(-c4cccc(F)c4)cc3)C[C@@H]21	inactive
COC(=O)c1c(C)cc(O)c(C)c1O	inactive
CCOC(=O)c1ccc(NC(=O)c2cc(=O)[nH]c3ccccc23)cc1	inactive
COc1ccc2[nH]c3c(=O)n(Cc4ccco4)cnc3c2c1	25.1 µM (active)
O=C1NC[C@H](Cc2ccc(O)cc2)N(C[C@@H]2CCCN2C[C@H](Cc2ccccc2)N2C[C@H](Cc3ccccc3)N(CC3CCCCC3)C(=O)C2=O)C1=O	inactive
Cc1cccc(-n2c(N)c(C(=O)N3CCN(C)CC3)sc2=S)c1	17.8 µM (active)
CCn1c2ccccc2c2cc(NC(=O)COC(=O)c3ccccc3Br)ccc21	inactive
O=C(NC1CCCCCC1)C1CCN(C(=O)c2ccc(Cl)cc2)CC1	inactive
COc1ccc(S(=O)(=O)N2CCOCC2)cc1NC(=O)CC1CC2CCC1C2 (stereo not drawn)	inactive
NC(=O)c1ccc(NC(=O)COC(=O)c2c3c(nc4ccccc24)/C(=C\c2ccc4c(c2)OCO4)CCC3)cc1	inactive
Cc1ccc(S(=O)(=O)N2CCN(c3ccccc3)CC2)cc1C	17.8 µM (active)
Cc1cccc(N2CCN(C(=O)c3cnn4c(C(F)F)cc(-c5ccccc5)nc34)CC2)c1C	inactive

Compound	Potency
c1cc(-c2ccc3[nH]ccc3c2)n2ccnc2c1	inactive
COc1ccc(C2Nc3ccccc3C(=O)N2c2ccc(F)cc2)cc1Cn1nnc2ccccc21 (stereo not drawn)	inactive
CS(=O)(=O)N1CCCCC1c1cc(C(=O)NCc2ccccc2)no1 (stereo not drawn)	inactive
O[C@H]1C[C@H](c2ccc(Cl)cc2)N(Cc2cccs2)C[C@@H]1n1cc(C2CC2)nn1	inactive
CC1(C)Cc2cccc(OCC(=O)NCc3ccccc3)c2O1	inactive
CC1(C)Cc2c(sc(NC(=O)C(=O)N3CCOCC3)c2C#N)CO1	inactive
Cc1ccc(Cc2c(-c3ccc(C)cc3)nc3c4ccccc4ccn23)cc1	inactive
CC(=O)Nc1cnc(-c2ccc(O)cc2C)cn1	inactive
COc1ccc2nc(/N=C(\N)NC(=O)Nc3ccccc3)nc(C)c2c1	14.1 µM (active)
COc1cc(NC(=O)c2cc(-c3ccc(F)cc3OC(C)C)n[nH]2)cc(OC)c1OC	inactive
CN(C)C1CN(Cc2cn(Cc3ccccc3)nn2)S(=O)(=O)C1 (stereo not drawn)	inactive
NCCCCC(C(=O)O)N(C(=O)OCc1ccccc1)C(=O)OCc1ccccc1 (stereo not drawn)	inactive
CCCC(=O)Nc1cc(OCC)c(NC(=O)NC2CCCCC2)cc1OCC	inactive
O=C(c1cc(C2CCCCN2S(=O)(=O)c2ccccc2)on1)N1CCOCC1 (stereo not drawn)	inactive
Cc1occc1C(=O)Nc1nnc(C2CCCCC2)s1	inactive
Cc1ccc(O)c(/C=N/NC(=O)COc2ccc3c(C)cc(=O)oc3c2)c1	inactive
CC(C)(C)c1ccc(C(=O)NCc2ccco2)cc1	inactive
Cc1cc([N+](=O)[O-])ccc1NC(=O)C1CCCO1 (stereo not drawn)	inactive
COc1ccccc1-c1sc2ccccc2c1-c1ccc(C(C)=O)cc1	28.2 µM (active)
CCOC(=O)N(C)c1c(CC)nc2c(OCc3ccccc3C(=O)OC)cccn12	inactive
CCCCOc1ccc(NC(=O)c2cc3c(n(-c4ccc(Cl)cc4)c2=O)CCCC3=O)cc1	inactive
Cc1nc2c(C(=O)NCc3ccc4c(c3)OCO4)c[nH]n2c(=O)c1Cc1ccccc1F	31.6 µM (active)
O=C(NC(c1ccc(-c2ccccc2)cc1)c1cnccn1)C1CCN(CCOc2ccc(Cl)cc2Cl)CC1 (stereo not drawn)	inactive
COc1cccc(C(NC(C)=O)c2nc(-c3cnc4ccccc4c3)cs2)c1 (stereo not drawn)	inactive
CC(C)C[C@@H](COCc1ccc(Cl)cc1)N1CCN(C(=O)c2ccc(Cl)cc2Cl)CCC1=O	inactive
COc1ccc(-c2cc(-c3ccc(F)cc3)nc3c2COc2ccccc2-3)cc1	inactive

Compound	Potency
Cc1cc(Br)cn2c(Cc3ccsc3)c(-c3ccc(C#N)cc3)nc12	inactive
O=C(Nc1ccc([N+](=O)[O-])cc1)c1cnn2c1NC(=C1CC1)C=C2C(F)F	inactive
CCCNC(=O)C1(C)CCCN(C(=O)c2oc3ccccc3c2C)C1 (stereo not drawn)	inactive
CC(C)Nc1ccc(-n2nc3ccccc3[n+]2[O-])cc1	28.2 µM (active)
CC(C)c1ccc(OCC(O)Cn2cnc3ccccc32)cc1 (stereo not drawn)	28.2 µM (active)
Cc1c(C(=O)NCc2ccc(C#N)cc2)sc(=O)n1Cc1ccc(C(=O)N(C)C)cc1	inactive
CCOC(=O)N1CCN(C(=O)c2ccc3nc4cc(Cl)ccc4c(=O)n3c2)CC1	3.55 µM (active)
C=CCc1cccc2cc(C(=O)OCC)c(=O)oc12	35.5 µM (active)
O=C(Nc1cc(-c2nc3ncccc3o2)ccc1Cl)c1ccco1	inactive
CN(C)c1ccc(CSc2ccccc2)cc1	12.6 µM (active)
COC(=O)c1ccc(Sc2ccc(F)cc2)c(N)c1	28.2 µM (active)
O=C(O)Cc1ccc(NCc2ccccc2Cl)cc1	8.91 µM (active)
c1ccc(-c2c[nH]c(-c3ccccc3)c2)cc1	20 µM (active)
CCOCCCNC(=O)c1cc2c(=O)n3ccccc3nc2s1	inactive
Cc1ccc(S(=O)(=O)N2CCC(C)CC2)cc1C(=O)NCc1ccccn1	inactive
CO[C@H]1O[C@@H]2O[C@@]3(C)CC[C@@H]4[C@@H](C)CC[C@@H]([C@H]1C)[C@@]24OO3	inactive
C[C@@H]1CN([C@H](C)CO)C(=O)c2cc(-c3ccc(F)cc3)cnc2O[C@H]1CN(C)C(=O)c1ccc(F)cc1	inactive
COC(=O)Cc1c(C)c2ccc(OCC(=O)NCc3ccc4c(c3)OCO4)cc2oc1=O	31.6 µM (active)
O=C(CC[C@H]1O[C@@H](n2ccc(=O)[nH]c2=O)[C@H](O)[C@@H]1O)N[C@H](Cc1ccccc1)C(=O)NCc1ccco1	inactive
COc1ccc(CNC(=O)c2cc3cccc(OC)c3oc2=O)cc1	inactive
COc1ccc(CCNC(=O)CSc2nnc3ccc(-c4ccncc4)nn23)cc1	inactive
OC(Cc1ccc2ccccc2n1)c1ccc(Cl)c(Cl)c1 (stereo not drawn)	inactive
O=C(O)c1cc(S(=O)(=O)N(Cc2ccccc2)c2cccc(C(F)(F)F)c2)ccc1Cl	inactive
CCN(CC(=O)Nc1ccccc1OC)C(=O)Cn1cnc2ccccc2c1=O	inactive
Nc1[nH]c(C(=O)c2ccccc2)c(-c2ccncc2)c1C(=O)NCc1cccc2ccccc12	inactive
CC(C)(C)OC(=O)N(Cc1ccco1)S(=O)(=O)c1ccccc1Br	inactive

Compound	Potency
COc1ccc(Cn2ccn(CC(=O)Nc3cc(C)ccc3C)c(=O)c2=O)cc1	inactive
O=S1(=O)CCN(Cc2ccccc2)CC1	inactive
COc1ccc(Nc2cc(C(=O)NCCCN(C)c3ccccc3)c3ccccc3n2)c(OC)c1	inactive
Cc1ccc(-n2c(N)c(C(=O)N3CCOCC3)sc2=S)c(C)c1	inactive
CCc1cc(Br)ccc1NC(=O)C1CCCO1 (stereo not drawn)	inactive
CCc1ccc(NC(=O)c2cc3c(=O)n(Cc4cccnc4)ccc3nc2C)cc1	inactive
FC(F)(F)c1cc(-c2ccco2)nc(NCc2ccc(Cl)cc2)n1	28.2 µM (active)
CCOC(=O)c1cc2c(n(-c3ccc(C)cc3)c1=O)CCCC2=O	31.6 µM (active)
C=C1C=C(C)n2ncc(C(=O)Nc3ccccc3O)c2N1	inactive
CCOC(=O)[C@]12CCC=C1N(Cc1cccc3ccccc13)C(=O)[C@H](CC(=O)NCc1cccc(C(F)(F)F)c1)C2	inactive
Cc1noc(C)c1-c1ccc(C(=O)NCc2ccncc2)c2occc12	inactive
Nc1ncnc2c1ncn2[C@@H]1O[C@H](CNC(=O)[C@H](N)Cc2cccnc2)[C@@H](O)[C@H]1O	inactive
O=[N+]([O-])c1cc(S(=O)(=O)N2CCCC2)ccc1NN=C1CCCC1	inactive
OC[C@@H]1CN(Cc2cccs2)C[C@H](n2cnc3c(Nc4ccccc4)ncnc32)O1	inactive
CCOc1cccc2cc(C(=O)OCC(=O)Nc3c(C)cccc3CC)c(=O)oc12	inactive
COC(=O)C[C@@H]1C=C[C@@H](NC(=O)c2cccnc2)[C@@H](CO)O1	inactive
CC(C)(C)C1CCC(=NNC(=O)c2ccc(Br)o2)CC1 (stereo not drawn)	inactive
CCc1c(C)nc2cc(C)[nH]n2c1=O	22.4 µM (active)
CN(C(=O)CN1CCN(c2cc(-c3ccc(OCc4ccccc4)cc3)ncn2)CC1)c1ccccc1	inactive
O=C(COC(=O)c1ccccc1)c1ccc2c(c1)OCCO2	inactive
COC(=O)c1ccc(CN2C(=O)C(Cc3ccccc3)ON=C2c2ncccc2C)o1 (stereo not drawn)	inactive
COc1ccc(OCc2ccc(-c3nc(C#N)c(N4CCN(c5ccccc5)CC4)o3)o2)cc1	inactive
Cc1cc(=O)c2ccc(NC(=O)c3ccccc3)cc2[nH]1	inactive
COc1cc2cc(CN(CCN3CCCC3)C(=O)Nc3ccccc3Cl)c(=O)[nH]c2cc1OC	3.16 µM (active)
CC1=C(C(=O)N2CCOCC2)CC(CC(=O)NCc2cccs2)C(=O)N1CCCN1CCCC1=O (stereo not drawn)	inactive
